Bioassay records from PubChem.
An excerpt weighted towards active compounds, which were near 2.8% of everything screened.
PI5P4K alpha inh – PI5P4K alpha (human) kinase inhibition | max response, % | PI5P4Kalpha enzyme, ADP-Glo luminescence, 60 min; active compounds read low | hit rate 1.2% among 330,000 | AID 652105 | P48426; active means max response of -50% or lower; inconclusive means between -30% and -50%; inactive means -30% or higher; further: value at the top dose of about 77 µM; on the % scale 0 is the no-effect control and ±100 the full control effect
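Human PI5P4Kalpha with substrate in 0.038 M HEPES pH 7.4, 0.28 mM EGTA, 0.1% CHAPS, 5% DMSO; reaction started with 5 microM ATP (final), 60 min at room temperature. ADP formed read by ADP-Glo luminescence.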
Pol beta inh – inhibitors of human DNA polymerase beta. Potency, µM (doses to about 114 µM), for the others: top-dose activity change, negative = inhibition, actives largely listed as inhibitors. hit rate 1.3% among 340,000. AID 485314. Pol beta primer extension/strand displacement, fluorescence kinetic. P06746; further: potency means the concentration at half of the fitted maximal effect; on the % scale 0 is the no-effect control and ±100 the full control effect
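Pol beta (10 nM) was preincubated with compound for 15 min at room temperature. The reaction was then started with 50 nM substrate and read immediately and after a further 10 min at room temperature.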
Pol kappa inh-1 – DNA polymerase kappa (human) inhibition | purified Pol kappa, fluorescent DNA synthesis assay, 10 min | AID 588579 | Q9UBT6 | Potency, µM (titrated, usually from 107 µM), inactives show at the top dose activity, negative = inhibition, hits mostly inhibitors | hit rate 0.53% among 400,000; further: potency means the concentration at half of the fitted maximal effect; on the % scale 0 is the no-effect control and ±100 the full control effect
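50 nM final substrate added after 15 min RT preincubation of 10 nM Pol kappa with compound; fluorescence read at 0 and 10 min.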
Pol iota inh – inhibitors of human DNA polymerase iota; Q9UNA4; Pol iota fluorescent replication assay, 10 min; Potency, µM (highest dose often 115 µM), for inactives: at the top dose activity, negative = inhibition, usual class: inhibitors; hit rate 1% among 390,000; AID 588590; further: potency means the concentration at half of the fitted maximal effect
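Fluorescent replication assay read twice, at 0 min and 10 min after adding 50 nM (final) substrate. Enzyme (10 nM) and compounds were first incubated 15 min at room temperature; enzyme-free buffer wells were negative controls.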
Pol eta inh-1 – DNA polymerase eta (human) inhibition; Q9Y253; Potency, µM (top dose mostly 114 µM), for inactives: at the highest dose activity change, negative = inhibition, most hits filed as inhibitors; hit rate 1.2% among 390,000; AID 588591; recombinant Pol eta, fluorescent DNA replication assay; further: potency means the concentration at half of the fitted maximal effect; on the % scale 0 is the no-effect control and ±100 the full control effect
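Pol eta at 10 nM preincubated with compounds 15 min at room temperature; reaction started with fluorescent substrate (50 nM final) and read kinetically at 0 and 10 min.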
WRN helicase inh-1 – blocks human WRN helicase; WRN helicase unwinding, fluorescent forked duplex, kinetic; Potency, µM (highest dose often 114 µM), inactives show at the top dose activity change, negative = inhibition, usual class: inhibitors; hit rate 0.46% among 360,000; further: potency means the concentration at half of the fitted maximal effect; on the % scale 0 is the no-effect control and ±100 the full control effect; nearly all actives have a fitted effect of over 55% in size
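Kinetic red-fluorescence monitoring (525/598 nm) tracks WRN helicase activity after 100 nM fluorophore-quencher forked duplex and 2 mM ATP are added to 20 nM enzyme pretreated 15 min at room temperature with compound.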
Pol kappa inh-2 – Pol kappa (human) inhibition, cherry-pick confirmation | hit rate 76% among 920 | purified Pol-kappa, fluorescent strand-displacement substrate | AID 720501 | Potency, µM, usual class: inhibitors | shares compounds with Pol eta inh-1; further: potency means the concentration at half of the fitted maximal effect
Pol eta inh-2 – confirmation of human DNA polymerase eta inhibitors | hit rate 64% among 2,600 | Potency, µM, usual class: inhibitors | shares compounds with Pol eta inh-1 | Pol eta primer extension, TAMRA/BHQ fluorescence, 10 min | AID 720502; further: potency means the concentration at half of the fitted maximal effect
WRN helicase inh-2 – confirmation of human WRN helicase inhibitors. Potency, µM (series often up to 57.1 µM), without a hit: at the highest dose activity, negative = inhibition, most hits filed as inhibitors. WRN helicase DNA unwinding, fluorescence kinetic. shares compounds with WRN helicase inh-1. AID 720497. hit rate 63% among 610; further: potency means the concentration at half of the fitted maximal effect; nearly all actives have a fitted effect of over 65% in size
TO displacement – DNA binding via thiazole orange displacement. Potency, µM (doses to about 57.1 µM), inactives show at the highest dose activity change, negative = inhibition, most hits filed as inhibitors. hit rate 10% among 610. AID 720499. thiazole orange DNA binding displacement, fluorescence. shares compounds with WRN helicase inh-1;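 further: drop in dye fluorescence marks compound binding to DNA; potency means the concentration at half of the fitted maximal effect; on the % scale 0 is the no-effect control and ±100 the full control effect; nearly all actives have a fitted effect of over 60% in size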
BLM counter – BLM helicase inhibition, WRN selectivity check; shares compounds with WRN helicase inh-1; Recombinant BLM helicase DNA unwinding, red fluorescence; Potency, µM (highest dose often 57.1 µM), for inactives: at the highest dose activity change, negative = inhibition, usual class: inhibitors; hit rate 60% among 610; AID 720503; further: potency means the concentration at half of the fitted maximal effect; nearly all actives have a fitted effect of over 60% in size
The depositor's hits bear a star; i = inactive; ? = inconclusive; . = not tested or not shown; [ ] = another dose, or the depositor's remark. Unless noted, the call rests on the fitted dose curve; in most records, active means well fitted curve in the direction sought with a large enough effect; inconclusive means small, poorly fitted or top-dose-only effect, or another doubt; inactive means no such curve, though single readings can be large; an effect the other way counts as inactive or inconclusive.

SMILES	PI5P4K alpha inh	Pol beta inh	Pol kappa inh-1	Pol iota inh	Pol eta inh-1	WRN helicase inh-1	Pol eta inh-2	WRN helicase inh-2	TO displacement	BLM counter	others
Cc1cc(C(F)F)n2nc(C(=O)Nc3ccc(F)c(Cl)c3)nc2n1	.	18.2%	-22.5%	-12.2%	-14.0%	.	.	.	.	.
C/C(=N/NC(=O)c1cc2ccccc2cc1O)C1C(=O)c2ccccc2C1=O	?	?	?	31.6µM*	14.1µM*	44.7µM*	?	15.2µM*	3.41µM*	15.2µM*
Nc1ccc(S(=O)(=O)c2cc(O)c3ccccc3c2O)cc1	-77.9*	.	-16.5%	?	39.8µM*	28.2µM*	?	24.1µM*	24.1µM*	21.5µM*	Pol kappa inh-2=84.4*
Cc1ccc(-c2ccc(/C=C3\C(=O)ON=C3c3ccccc3)o2)c([N+](=O)[O-])c1	.	29.4%	-36.2%	31.6µM*	28.2µM*	39.8µM*	84.9*	21.5µM*	?	21.5µM*	Pol kappa inh-2=?
COc1ccc(/C=N/NC(=O)c2ccccc2OC)cc1COc1ccccc1[N+](=O)[O-]	-12.4	?	-1.1%	-29.3%	-14.6%	?	.	?	-4.6%	-20.3%
CN1CCN(c2ccc(S(=O)(=O)N3CCCCC3)cn2)CC1	-3.2	-1.6%	5.6%	6.8%	-16.7%	0.8%	.	.	.	.
C#CCOCCOCCOCCNc1nc(N2CCN(C(=O)CCCCCCCCCCNC(=O)Cn3cc(C[C@@H](C)O)nn3)CC2)nc(N2CCN(C(=O)CCCCCCCCCCNC(=O)[C@H](CO)n3cc(CCCSC)nn3)CC2)n1	-2.9	.	2.8%	25.3%	-18.1%	-9.6%	.	.	.	.
CC1=NN(c2nc(-c3ccc(C)cc3)cs2)C(=O)C1N=Nc1cccc(C)c1 (stereo unspecified)	1.5	?	-4.4%	11.0%	-14.5%	-23.3%	.	.	.	.
O=C(ONc1ccc(N=NC(=O)c2ccccc2O)cc1)c1ccccc1	-58.0*	9.3%	-6.7%	7.9%	50.1µM*	?	?	21.5µM*	27.1µM*	13.6µM*
COc1cc(/C=N/NC(N)=S)ccc1OCC(=O)N1CCOCC1	-14.2	-9.6%	-1.4%	111.5%	-4.0%	-0.5%	.	.	.	.
O=C(O)CCCN1C(=O)/C(=C\c2ccco2)SC1=S	-26.9	20µM*	11.2µM*	7.08µM*	20µM*	?	47.8*	?	-8.2%	?	Pol kappa inh-2=42.3*
O=C(CCN1C(=O)S/C(=C\c2ccccc2)C1=O)Nc1ccc(S(=O)(=O)Nc2nccs2)cc1	-29.9	?	-13.5%	?	28.2µM*	?	?	?	?	?
CCN(CC)c1ccc(/C=C2/C(=O)c3ccc(C(=O)O)cc3C2=O)cc1	-92.5*	?	79.4µM*	17.8µM*	3.55µM*	35.5µM*	37.9*	24.1µM*	96.1%	?	Pol kappa inh-2=7.52*
CCN(CC)c1ccc(/C=C2/C(=O)ON=C2C)cc1	-1.3	6.5%	-11.1%[60.1 µM]	?	14.4%	-16.1%	.	.	.	.
O=C(O)CCCNc1cc(N2CCN(C3CCCCC3)CC2)c2noc3c2c1C(=O)c1ccccc1-3	.	20µM*	?	?	2.7%	.	?	6.81µM*	422.2%	6.07µM*
COc1cc(/C=C2/C(=O)c3cccc([N+](=O)[O-])c3C2=O)c(Br)cc1O	-60.5*	39.8µM*	-28.1%	25.1µM*	25.1µM*	4.23µM*	47.8*	?	?	?
O=C(O)c1cccc(NC(=O)c2cccc(S(=O)(=O)Nc3cccc(C(=O)O)c3)c2)c1	.	0.2%	-4.3%[60.1 µM]	6.4%	13.5%	.	.	.	.	.
Cc1cc(C)c2cc3c(N)c(C(=O)N4CCOCC4)sc3nc2c1	2.8	24.0%	1.6%	130.8%	-17.3%	-3.6%	.	.	.	.
CCCN1C(=O)/C(=C\C=C2\N(CC)c3ccccc3C2(C)C)SC1=S	0.5	-14.2%	-16.1%	?	?	4.23µM*	.	13.6µM*	i	10.8µM*	Pol kappa inh-2=53.2*
CCOC(=O)c1nn(-c2ccccc2C)c(=O)c2c(N)scc12	?	-25.5%	-8.9%	?	-3.9%	?	.	?	35.2%	?
O=[N+]([O-])c1c(Nc2ccc(O)cc2)cc(Cl)c2nonc12	-23.9	-15.5%	-4.7%	3.55µM*	50.1µM*	?	?	?	34.1µM*	?
Cc1ccc(-c2csc(NC(=O)/C=C/c3ccco3)c2C(=O)O)cc1	-71.5*	28.2µM*	50.1µM*	?	28.2µM*	39.8µM*	?	?	-11.9%	?
Cc1cnc(CNc2ccnc(-c3ccoc3)n2)cn1	.	.	-0.8%[60.1 µM]	.	.	.	.	.	.	.
O=C(O)COc1ccccc1/C=C1\SC(=S)N(NC(=O)c2ccccc2O)C1=O	?	.	31.6µM*	7.08µM*	31.6µM*	?	?	?	-8.8%	-22.9%	Pol kappa inh-2=7.52*
CC1=CSC2=NC(=O)/C(=C/c3cccc(OC(=O)c4ccco4)c3)C(=N)N12	-19.5	16.0%	-11.7%	3.7%	?	-16.3%	.	.	.	.
SMILES	PI5P4K alpha inh	Pol beta inh	Pol kappa inh-1	Pol iota inh	Pol eta inh-1	WRN helicase inh-1	Pol eta inh-2	WRN helicase inh-2	TO displacement	BLM counter	others
CC(=O)NN1C(=O)/C(=C/c2ccc(Br)o2)SC1=S	?	?	7.94µM*	2.51µM*	3.98µM*	50.1µM*	?	-19.8%	1.5%	-20.0%
O=C(O)CN1C(=O)/C(=C\C(Br)=C\c2ccccc2)SC1=S	-28.5	?	?	?	8.91µM*	?	23.9*	21.5µM*	-7.0%	21.5µM*
COC(=O)C1SCC2C(=O)N(Cc3ccc(Cl)c(Cl)c3)CC(=O)N21 (stereo unspecified)	-12.1	-0.2%	5.0%	4.0%	0.4%	8.6%	.	.	.	.
Cn1nnnc1SCC(=O)Nc1nc2c(s1)CCCC2	.	-2.5%	-0.5%[60.1 µM]	-17.9%	9.3%	-3.9%	.	.	.	.
COc1ccccc1/C=C/c1nc(C#N)c(N2CCN(C)CC2)o1	.	16.5%	-8.1%	-1.0%	-16.2%	.	.	.	.	.
COc1cc(/C=C2\SC(=S)N(Nc3ncc(C(F)(F)F)cc3Cl)C2=O)ccc1O	-21.8	14.1µM*	-33.9%	14.1µM*	?	31.6µM*	.	7.64µM*	-24.7%	6.07µM*	Pol kappa inh-2=?
